Experimental data as given in paper PMC5540273 (PLoS ONE, 2017).

Test system: FLT4
Conditions: concentration: 1 μM, replicates: in singlicate; n = 1
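Note: KINOMEscan kinase panel screen.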

In order of falling “%Inh” value:
1. COc1cc2nccc(Nc3ccc(OCc4ccc(NC(C)=O)cc4)cc3)c2cc1OC.Cl [GW440135]  92.4%
2. COc1cc(OC)cc(-c2cc3cnc(N)nc3nc2NC(=O)NC(C)(C)C)c1  73%
3. COc1cc2ncn(-c3cc(OCc4ccncc4Br)c(C(N)=O)s3)c2cc1OC [GW854278]  68%
4. Cc1nn2c(=O)cc(N3CCOCC3)nc2n1Cc1cccc(Cl)c1Cl [GSK2342769]  34%
5. Nc1nccc2scc(-c3ccc4c(c3)CCN4C(=O)Cc3ccccc3)c12 [GSK2576924]  21%
6. Cc1nc(N(C)[C@H]2CN(C(=O)CC#N)CC[C@H]2C)c2cc[nH]c2n1  15%
7. C[C@@H]1CC[C@H](C(=O)NC2CCCCC2)CN1c1cc(-c2ccc3c(N)n[nH]c3c2)nc(N)n1 [GSK2291363]  14%
8. CCCNC(=O)Nc1ccc(Oc2ncnc3ccn(C)c23)cc1  10%
9. FC(F)(F)c1ccc(-c2ncn(CCCN3CCOCC3)c2-c2ccncc2)cc1 [SB-217780]  2%
10. CCCC(=O)Nc1n[nH]c2ncc(-c3cccc4ccccc34)cc12 [SB-642057]  1%
11. O=C(Nc1n[nH]c2cc(-c3ccccc3F)ccc12)C1CC1 [SB-733371]  0%
12. Cc1c(Cn2c(C)nn3c(=O)cc(N4CCO[C@H](C)C4)nc23)cccc1C(F)(F)F [GSK2373690]  0%
13. Cc1cccc(-c2nc(Nc3ccc4c(cnn4C)c3)c3ccccc3n2)n1 [GW876731]  0%
